Source: PubChem BioAssay (National Center for Advancing Translational Sciences (NCATS))
A selection: hits, their analogues and other compounds. The true share with any hit is near 8.2%.
KB-3-1 cytotox: qHTS assay for MDR1-selective chemotherapeutics: Primary screen using the parental adenocarcinoma cell KB-3-1. AID 1347075, 2019. KB-3-1 viability, CellTiter-Glo ATP luminescence, 72 h. 400,000 compounds, 1.4% hits. Potency, µM (series often up to 46.1 µM), most hits filed as cytotoxic; note: % is set by controls: 0 for no effect and ±100 for the full control effect; nearly all actives have a fitted effect of over 60% in size
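Here the drug-naive KB-3-1 line serves as comparator for MDR sub-line selectivity; cells received compound titrations, 72 h at 37 °C, then CellTiter-Glo readout.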
ELG1 repair inh: qHTS screen for small molecules that inhibit ELG1-dependent DNA repair in human embryonic kidney (HEK293T) cells expressing luciferase-tagged ELG1; 330,000 compounds, 2.3% hits; HEK293T ELG1-luciferase reporter, luminescence, 16 h; DNA damage induced by 5-fluorouridine; AID 504467, 2011; Potency, µM (top dose mostly 46.1 µM), inactives show at the highest dose activity change, negative = inhibition, hits mostly inhibitors; note: % is set by controls: 0 for no effect and ±100 for the full control effect; nearly all actives have a fitted effect of over 55% in size
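Step one: seed 2,000 cells per well. Step two: pin-transfer compound or DMSO alongside 5-fluorouridine. Step three: incubate 16 hr, 37 °C, 5% CO2. Step four: add ONE-Glo, wait 30 min, read luminescence.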
KB-V1 MDR tox: qHTS assay for MDR1-selective chemotherapeutics: Primary screen using the drug-selected MDR subline cells KB-V1; KB-V1 MDR cells viability, CellTiter-Glo, 72 h; Potency, µM (series often up to 46.1 µM), most hits filed as cytotoxic; 400,000 compounds, 3.4% hits; note: % is set by controls: 0 for no effect and ±100 for the full control effect; nearly all actives have a fitted effect of over 60% in size
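Cytotoxicity toward P-gp-expressing KB-V1 cells was determined as loss of CellTiter-Glo luminescence after 72 h at 37 degrees C. Compounds were tested in quantitative HTS format across a concentration range, with curves fitted to normalized data.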
SW480 rereplic: A quantitative high throughput screen for small molecules that induce DNA re-replication in SW480 colon adenocarcinoma cells. SW480 DNA re-replication, Hoechst DNA content imaging, 48 h. Potency, µM (titrated, usually from 46.1 µM), inactives show at the highest dose re-replication activation, usual class: activators. 340,000 compounds, 1.8% hits. AID 624297, 2012; note: % of control where 0% means no effect; nearly all actives have a fitted effect of over 55% in size
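Cells (250 per well) received 23 nL compound or DMSO by pin tool and were kept 48 hr at 37 C, 5% CO2. Nuclei were then stained with Hoechst for 40 min and scanned for DNA content.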
MCF10A rereplic: A quantitative high throughput screen for small molecules that induce DNA re-replication in MCF 10a normal breast cells; MCF 10A DNA re-replication, Hoechst nuclear intensity, 48 h; Potency, µM (highest dose often 46.1 µM), inactives show at the top dose activity, positive = re-replication, hits mostly activators; 350,000 compounds, 2.9% hits; AID 624296, 2012; note: % of control where 0% means no effect; nearly all actives have a fitted effect of over 50% in size
An asterisk follows results filed as active; i = inactive; ? = inconclusive; · = no result given; [ ] = dose if it differs, or a comment. Calls come from the whole dose curve; as a rule, active = well fitted curve in the direction sought with a large enough effect; inconclusive = small, poorly fitted or top-dose-only effect, or another doubt; inactive = no such curve, though single readings can be large; an effect the other way counts as inactive or inconclusive. Potency is the fitted concentration of half-maximal effect.

SMILES | KB-3-1 cytotox | ELG1 repair inh | KB-V1 MDR tox | SW480 rereplic | MCF10A rereplic
COc1ccc(CN2C[C@@H](CO)O[C@@H](n3cnc4c(N5CCOCC5)ncnc43)C2)cc1 | i | · | i | · | ·
O=[N+]([O-])c1ccc(COc2ccc(CN3CCCC3)cc2)cc1 | i | · | i | 5% | ?
N=C1SCC(=O)N1/N=C/c1ccccc1 | 7.3µM* | ? | 6.5µM* | ? | 23%
CC(/C=N/NC(=O)Cc1cccn1C)=C\c1ccccc1 | i | ? | 16µM* | -2% | 3%
Cc1ccc(-c2nc3ccc(Cl)cn3c2Cc2cccc(Cl)c2)cc1 | i | · | i | · | ·
CCN(C(=O)CSc1nc2nc(C)cc(C)n2n1)c1ccccc1 | i | 11% | ? | 1% | 1%
CCc1nc2c(OCc3ccc(C(F)(F)F)cc3)cccn2c1N(C)C(=O)c1ccco1 | i | · | ? | · | ·
COc1ccc(NC(=O)c2oc3ccccc3c2C)c(OC)c1 | ? | ? | 21µM* | 0% | -1%
CCOc1ccc2[nH]c(=O)c(CN(Cc3ccccc3OC)C(=O)c3ccccc3)cc2c1 | 5.2µM* | ? | 4.6µM* | ? | 21µM*
CCOc1ccc(C2=Nn3c(nnc3-c3cccnc3)SC2)cc1 | i | ? | ? | 0% | 10%
COCCNC(=S)N1CCC(C(=O)c2ccc(F)cc2)CC1 | i | · | ? | -5% | -3%
Cc1cc(C)c2c(N)c(C(=O)Nc3ccccc3Br)sc2n1 | i | ? | i | 18µM* | 5.8µM*
CCN(CC)S(=O)(=O)c1cccc(NC(=O)COC(=O)c2[nH]c(C)c(C(C)=O)c2C)c1 | ? | · | i | · | ·
O=C(/C=C/c1cn(CC(O)CN2CCCCC2)c2ccccc12)c1cccs1 (centres undefined) | ? | 2% | 23µM* | 21µM* | 23µM*
Cc1ccc(-c2[nH]ncc2CNC(C)c2ccccc2)cc1 (centres undefined) | i | · | i | · | ·
CCN(CC(=O)Nc1ccc2c(c1)OCCO2)Cc1nc2cc(Cl)ccc2c(=O)[nH]1 | i | ? | 21µM* | -1% | ?
O=C(CN1C(=O)c2ccccc2S1(=O)=O)Nc1ccc([N+](=O)[O-])cc1 | i | 8% | i | 1% | 5%
COc1ccc(Nc2nc3cc(C)ccc3cc2C#N)c(OC)c1 | 2.1µM* | -12% | i | ? | ?
COc1ccccc1OC(C)C(=O)N1CCC(c2nc3ccccc3s2)CC1 (centres undefined) | 15µM* | · | ? | · | ·
Cc1ccc(CSc2nc3sc(C)c(C)c3c(=O)n2Cc2ccco2)cc1 | i | 1% | i | -12% | -1%
CCn1c(SCC(=O)N2CCN(c3ccccc3)CC2)nc2c(c1=O)SC(C)C2 (centres undefined) | i | 23µM* | i | -4% | -1%
CCCCn1c(-c2ccc(F)c(F)c2)nc2cc3[nH]c(=O)c(C(C)C)nc3cc21 | i | ? | i | 0% | 23µM*
CCOCCn1c(SCc2ccccc2)nc2c1c(=O)[nH]c(=O)n2C | i | 3% | i | -3% | -2%
COCc1nnc(NC(=O)c2ccc(S(=O)(=O)N3CCCc4ccccc43)cc2)o1 | ? | 16µM* | ? | ? | 16µM*
Cc1ccc(C(=O)Nc2ccc3c(c2)OCCO3)o1 | i | ? | 21µM* | 0% | 0%
SMILES | KB-3-1 cytotox | ELG1 repair inh | KB-V1 MDR tox | SW480 rereplic | MCF10A rereplic
NNC(=O)C12CC3CC(C1)CC(n1ncnn1)(C3)C2 | i | -5% | i | 0% | -2%
Cc1ccc(C(C[N+](=O)[O-])c2c(C)[nH]n(-c3ccccc3)c2=O)cc1 (centres undefined) | i | 3% | i | ? | ?
O=C(NCc1ccccc1)c1cc(C2COCCN2C(=O)c2ccc3c(c2)CCO3)on1 (centres undefined) | i | · | i | · | ·
O=CNc1cc(-c2ccccc2)cn2c(-c3ccc(F)c(Cl)c3)cnc12 | i | · | ? | · | ·
C=CC[n+]1ccc(/C=C2\C=Cc3cc(C)ccc3N2CC)c2ccccc21 | 8.2µM* | 1.3µM* | i | 101% | ?
Nc1c(C(=O)c2ccccc2)sc2nsc(SCCN3CCOCC3)c12 | i | ? | ? | ? | 13µM*
COc1ccc(-c2ccc(C#N)c(SCC(=O)Nc3sc4c(c3C#N)CCC4)n2)cc1 | i | 14% | i | 3.3µM* | ?
Cc1cccc(C)c1NC(=O)C(c1ccncc1)N1CCN(CCN(C)C)CC1 (centres undefined) | i | · | i | · | ·
COc1cc(NS(=O)(=O)c2ccc(C)cc2)c2ncccc2c1 | 9.2µM* | ? | ? | 3.7µM* | 24%
CC(C)(C)C1C/C(=C/c2ccccn2)C(=O)/C(=C/c2ccccn2)C1 (centres undefined) | ? | ? | ? | 0.41µM* | ?
CCOc1cc(C#N)c(NC(=O)c2ccco2)cc1OCC | 6.5µM* | ? | ? | 9.2µM* | ?
COc1ccc(C(C)=O)cc1CSc1nnc(-c2ccncc2)n1C | i | -6% | i | -16% | 1%
CCOc1cc(C(=O)NCc2ccc3c(c2)CCN3C(=O)CC)cc(OCC)c1OCC | i | · | i | · | ·
CCCCN(CCCC)S(=O)(=O)c1ccc(NC(=O)c2cccs2)cc1 | ? | 23µM* | ? | ? | ?
Cc1ccc(NC(=O)CSc2nc(N)cc(=O)[nH]2)cc1S(=O)(=O)N1CCCCC1 | i | 0% | i | 3% | 4%
COc1cc[n+]([O-])cc1[N+](=O)[O-] | i | · | i | 5% | -14%
COCCn1c(N/N=C(C)/C=C/c2ccccc2)nc2c1c(=O)[nH]c(=O)n2C | · | 4.6µM* | · | · | ·
Nc1[nH]c(=O)nc2nnsc12 | ? | · | i | · | ·
CCCOC(=O)c1cccc(Nc2nc(-c3cccnc3)nc3ccccc23)c1 | ? | 13µM* | ? | ? | ?
